D1 agonist: agonists of human D1 dopamine receptor. 360,000 compounds, 1% hits. HEK293 T-REx D1 cells, calcium flux, agonist mode. activation, % at 2 µM; in the data active means activation above about 30%; further: 0% is about no effect
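Tetracycline-induced HEK293 TREx D1 cells, force-coupled to calcium signalling, were dye-loaded with a no-wash calcium kit. Compound was pin-added after a 10 s baseline. Fluorescence was read kinetically at 1 cycle/s for 180 s, with calcium rises flagged as agonism.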
D1 potentiator: potentiators of human D1 dopamine receptor; potentiation, % at 10 µM; AID 504651; 360,000 compounds, 0.036% hits; HEK293 TREx D1 cells, calcium flux, dopamine EC20 potentiation; P21728; in the data active means potentiation above about 30%; further: 0% is about no effect
D1 antagonist: antagonists of human D1 dopamine receptor. 360,000 compounds, 3.2% hits. HEK293 TREx D1 cells, calcium flux, dopamine EC80; hits give low values. activity change, negative = inhibition, % at 10 µM. AID 504652; in the data active means activity change below about -30%; further: on the % scale 0 is the no-effect control and ±100 the full control effect
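Allosteric or orthosteric antagonism assessed as attenuation of the calcium response to EC80 dopamine, added 180 s after compound, in induced HEK293 Trex D1 cells loaded with no-wash calcium dye.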
DRD3 agonist: activates the human D3 dopamine receptor | P35462 | D3R DiscoveRx beta-arrestin cells, luminescence, 90 min | max activation, % | 410,000 compounds, 0.58% hits | AID 652048; in the data active means max activation above about 30%; further: 0% is about no effect
Target sequence (P35462 whole entry, looked up): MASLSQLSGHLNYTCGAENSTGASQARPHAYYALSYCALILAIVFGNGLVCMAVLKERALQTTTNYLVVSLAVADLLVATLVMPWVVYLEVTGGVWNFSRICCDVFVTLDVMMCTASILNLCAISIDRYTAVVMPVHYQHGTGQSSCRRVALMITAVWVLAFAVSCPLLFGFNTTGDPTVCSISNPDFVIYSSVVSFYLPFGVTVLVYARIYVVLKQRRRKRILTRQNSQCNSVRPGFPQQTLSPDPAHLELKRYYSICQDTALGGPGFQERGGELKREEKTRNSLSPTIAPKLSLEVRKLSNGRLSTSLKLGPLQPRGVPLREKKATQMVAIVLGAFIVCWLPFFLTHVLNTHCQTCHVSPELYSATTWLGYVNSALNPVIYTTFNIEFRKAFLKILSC
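Agonist mode: compounds and dopamine controls were applied to plated cells for 90 min at 37 degrees C after an overnight attachment at 1500 cells/well. Luminescent read-out followed 30 - 60 minutes at room temperature with DiscoveRx detection reagent.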
Chronic BCR inh: chronic active BCR signaling inhibition | ABC-DLBCL IkBa-CBG/CBR reporter, luminescence ratio, 4 h | Potency, µM (highest dose often 46.1 µM), for the others: at the highest dose activity change, negative = inhibition, hits mostly inhibitors | 340,000 compounds, 0.05% hits | AID 493014; active means well fitted inhibition curve with a large enough effect in the signal ratio, with a control signal flat, not every such curve was filed as active; inconclusive means small, poorly fitted or top-dose-only effect, or effect the other way, or a change in a side signal; the % refers to the signal ratio;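 further: potency means the concentration at half of the fitted maximal effect; plate controls were basal doxycycline-induced cells for no effect and cells given 10 µM MG132 for full effect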
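Concentration-response series (up to 46 uM) were applied to TMD8 dual-reporter cells for 4 h at 37C with doxycycline. Green/red ratio, after filter-overlap correction, defined %Activity; red signal alone was normalised to basal cells and zero luminescence.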
D3 antag: blocks the human D3 dopamine receptor. P35462. D3R cells, DiscoveRx beta-arrestin luminescence, antagonist mode; hits give low values. max response, negative = inhibition, %. 360,000 compounds, 2.5% hits. AID 652054; in the data active means max response below about -50%; inconclusive means no clear call, values can overlap the other calls; further: on the % scale 0 is the no-effect control and ±100 the full control effect
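Cells expressing the human receptor were seeded at 1500 cells/well, incubated overnight at 37 degrees C in 5% CO2, then exposed to library compounds with dopamine controls for 90 minutes at 37 degrees C before luminescent detection.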
The depositor's hits bear a star; ? = inconclusive; nt = not tested or not shown; ! = a repeat was not active; [ ] = remark or other dose. Most compounds without a hit are left out; they make up all but 6% or so of the library.

SMILES | D1 agonist | D1 potentiator | D1 antagonist | DRD3 agonist | Chronic BCR inh | D3 antag
CCOC(=O)C1=CCN(S(=O)(=O)c2ccc(C)cc2)C1c1ccccc1F (centres undefined) | nt | nt | nt | 11 | nt | 30
CC1(C)Oc2ccc(C(=O)NN)cc2NC1=O | 2 | -12 | -38* | 1 | 4% | 2
O=C(Nc1ccn(CCCNC2CCN(Cc3ccccc3)CC2)c(=O)n1)OCc1ccccc1 | nt | nt | nt | -12 | nt | -53*
COc1ccc(-c2nc3sc(CCNC(=O)Cc4ccccc4)c(C)n3n2)cc1 | 7 | -2 | nt | -3 | 7% | nt
CCCC(=O)Nc1ccc(Cl)c(NC(=S)NC(=O)C(C)C)c1 | 0 | -2 | -37* | -6 | ? | -4
Cc1cc(C)c(C)c(OCCOCCN2CCN(C)CC2)c1 | 13 | -5 | -6 | -21 | 0% | -3
CC(=O)Nc1ccn(C2COC(COC(=O)c3ccccc3)O2)c(=O)n1 (centres undefined) | nt | nt | nt | -5 | nt | nt
CCN1C(=S)SC(=O)C1=C1C=C(C)N(Cc2ccco2)C(C)=C1 | 171* | 5 | -9 | -9 | 4% | -9
COc1ccc(-n2ncc(C(C)NS(=O)(=O)c3cc(F)ccc3C)c2C)cc1 (centres undefined) | 0 | -1 | 3 | -12 | 3% | -58*
O=C(CSc1cn(CC(=O)N2CCOCC2)c2ccccc12)Nc1ccccc1C(F)(F)F | 2 | -3 | -2 | -3 | nt | nt
O=C(CN1CCc2ccccc2C1)NCC(=O)Nc1ccc(F)cc1 | 2 | -6 | 23 | -6 | ? | 2
CC1C(=O)C(C)C(c2ccc(Cl)cc2)NC1c1ccc(Cl)cc1 (centres undefined) | nt | nt | nt | -6 | nt | -61*
CCc1noc(C)c1C(=O)N1CCN(c2cccc(C)c2C)CC1 | 4 | -6 | -31* | 1 | 0% | ?
O=C1CCCc2ccccc2N1Cc1ccccc1Cl | 3 | -2 | -35* | -8 | 13% | -21
COc1ccc(NC(=O)C(OC(=O)CNC(=O)c2ccccc2)c2ccccc2)c(C)c1 (centres undefined) | 2 | 4 | -48* | nt | nt | nt
Cc1cc(C)c(OCC(=O)Nc2ccccc2N2CCCCC2)c(C)c1 | 6 | 1 | 4 | -5 | 5% | -7
CN1CCN(S(=O)(=O)c2cccc(S(=O)(=O)c3ccc(Cl)c(Cl)c3)c2)CC1 | 7 | -5 | -53* | 0 | 3% | 18
CCN(c1ccccc1)S(=O)(=O)c1cccc(C(=O)NCc2ccccn2)c1 | 0 | -8 | -5 | -3 | -6% | -8
Cc1[nH]ncc1-c1nc2ccccc2[nH]1 | 1 | 4 | -9 | -3 | -3% | -23
Cc1cc(NC(=O)/C=C/c2cccc(F)c2)n(-c2nc3ccccc3[nH]2)n1 | 2 | -13 | -25 | 3 | -1% | 29
Nn1c(Cc2cccc3ccccc23)nnc1SCCOc1ccc(Br)cc1 | 11 | -6 | -25 | 6 | ? | -2
Cc1ccc(-n2ncc(C(=O)N3CCN(C4CCCCC4)CC3)c2C2CCN(C(=O)OC(C)(C)C)CC2)cc1 | 0 | 3 | -4 | -4 | nt | nt
Cc1ccc(-c2cc(NC=O)c3ncc(-c4cnn(C)c4)n3c2)cc1 | nt | nt | nt | 4 | nt | -2
CC(=O)c1ccc(S(=O)(=O)N2CCN(C(=O)c3ccc(-n4nc(C)c(Cl)c4C)cc3)CC2)cc1 | 9 | -2 | 5 | 77* | -3% | 18
COc1ccc(N(Cc2ccccc2)S(=O)(=O)c2ccc(C)cc2)cc1 | 15 | -7 | -30* | 0 | 6% | 9
SMILES | D1 agonist | D1 potentiator | D1 antagonist | DRD3 agonist | Chronic BCR inh | D3 antag
CCc1nnc(NC(=O)c2ccc(S(=O)(=O)N(CCOC)CCOC)cc2)o1 | 2 | 0 | 23 | -6 | 4% | ?
COc1ccc(C2CC(=O)Oc3c(C(CCN4CCCCC4)c4ccc(N(C)C)cc4)c(OC)cc(OC)c32)cc1 (centres undefined) | 7 | -8 | -25 | -3 | ? | -58*
COc1cccc(CNC(=O)CSc2ccc(-c3sc(-c4ccccc4)nc3C)nn2)c1 | 3 | -2 | 8 | 19 | nt | nt
Cc1ccc(/C=C2/NC(=O)N(Cc3ccccc3)C2=O)s1 | 29 | -1 | -40* | 1 | ? | 7
O=S(=O)(Nc1cccc(-c2ccc(N3CCCCC3)nn2)c1)c1ccc(Cl)s1 | 1 | 1 | -15 | -6 | nt | nt
O=C(Cc1ccccc1)Nc1ccc(C(=O)Nc2ccc(O)cc2)cc1 | 33* | 0 | -12 | 0 | 4% | 14
Oc1cccnc1CN1CCCCC1 | nt | nt | nt | -5 | nt | 12
Cc1cc(NC(=O)c2cccc(S(=O)(=O)N3CCCCCC3)c2)n(-c2ccccn2)n1 | 2 | 9 | 6 | -7 | 2% | -55*
Cc1ccc(-c2nc3sc(C(N)=O)c(N)c3c3c2CCCC3)cc1 | 6 | -8 | -14 | 26 | 4% | 65
CCCN(C(=O)c1nn(-c2ccc(OC)cc2)c(=O)c2c1c1ccccc1n2C)c1ccc(CC)cc1 | 2 | 2 | -19 | -3 | nt | nt
Cc1cccc(C)c1NC(=O)NC1(C(=O)N2CCN3CCCC3C2)CCCCC1 (centres undefined) | 3 | -1 | -10 | 5 | -1% | 4
O=C(NCCN1CCC(n2c(=O)[nH]c3ccccc32)CC1)c1ccc(F)c(F)c1 | nt | nt | nt | -12 | nt | -93*
O=C(NC(=S)Nc1nc(-c2ccccc2)cs1)c1cncc(Br)c1 | 37* | 6 | 1 | 0 | 1% | 35
CNc1cncc(-c2ccc(OC)c(OC)c2)n1 | nt | nt | nt | -9 | nt | -11
COCCn1nnnc1CN(CCc1ccccc1)Cc1cc2ccc(C)cc2[nH]c1=O | 0 | -1 | -38* | -11 | -5% | 0
Cc1nn(C)cc1CNC(=O)C1C2CCC(C2)C1C(=O)O (centres undefined) | 6 | -3 | -32* | nt | 0% | nt
Cc1cc2c(s1)c1cnn(Cc3cc(F)cc(F)c3F)c(=O)c1n2C | -1 | 11 | -4 | nt | nt | nt
COc1ccc(CCNC(=O)c2ccc(CN3CCC(Cc4ccccc4)CC3)cc2)cc1 | 3 | 1 | -8 | -9 | 1% | -17
N#Cc1cccc(CN2CCC(=O)N([C@H](CO)Cc3ccccc3)CC2)c1 | -1 | 6 | -45* | 8 | -2% | -9
Oc1c(C(c2ccccn2)N2CCC(Cc3ccccc3)CC2)cc(Cl)c2cccnc12 (centres undefined) | 8 | -5 | 0 | -17 | ? | -112*
CCn1c(=O)cc(SCC(=O)NCCN2CCN(Cc3ccccc3)CC2)c2ccccc21 | 0 | -2 | -33* | -15 | 1% | -17
O=C(Cc1ccc(F)cc1)Nc1cccc(-c2nc3cccnc3s2)c1 | -1 | 3 | -3 | -7 | nt | nt
COc1cccc(C2CC(c3cccc(Br)c3)n3ncnc3N2)c1 (centres undefined) | 1 | -4 | -57* | 2 | -5% | -11
NC(=O)C1(N2CCCCC2)CCN(Cc2ccc(Br)cc2)CC1 | 7 | -10 | -11 | -21 | -14% | -115*
C#CC(C)(CC)NC(=O)c1cnn2c(C(F)F)cc(-c3ccccc3OC)nc12 (centres undefined) | 6 | 0 | 8 | 64* | 2% | nt
Cc1ccc2c(c1)c(N1CCCC1=O)c(C(=O)Nc1ccc(F)cc1F)n2C | -2 | -1 | 4 | 0 | nt | nt
OC1(C#CCCN2CCCCC2)c2ccccc2-c2ccccc21 | 5 | -2 | -7 | -7 | -3% | -3
